Source: the supplement of paper PMC11732987, “Enantioselective OTUD7B fragment discovery through chemoproteomics screening and high-throughput optimisation” (Communications Chemistry, 2025)

Tests used:
Test in all cases: log2 ratio of Biotin-Ahx-Ub-VS probe labelling (fragment/DMSO); higher = less target engagement (more negative = stronger competition), active = hit call of the paper (q ≤ 0.05, log2 ratio ≤ -1)
Details in all cases: compound concentration: 200 uM; treatment time: 3 h
USP9X = USP9X (UniProt Q93008)
Summary of the method: (§1)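 HEK293T lysate in Tris/CHAPS/IGEPAL buffer with protease inhibitors (495 µg per sample) was given fragment at 200 µM or vehicle for 3 h, in triplicate. It then received Biotin-Ahx-Ub-VS at 0.5 µM final for 1 h. Labelled DUBs were NeutrAvidin-enriched, digested with LysC and trypsin, and run by diaPASEF LC-MS/MS. Values are average log2 fragment/vehicle ratios by unpaired t-test on global-median-normalised Spectronaut quantities of proteins with ≥2 unique peptides.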

UniProt O00487 = biological target: UniProt O00487
UniProt O00487, sequence (O00487 whole entry): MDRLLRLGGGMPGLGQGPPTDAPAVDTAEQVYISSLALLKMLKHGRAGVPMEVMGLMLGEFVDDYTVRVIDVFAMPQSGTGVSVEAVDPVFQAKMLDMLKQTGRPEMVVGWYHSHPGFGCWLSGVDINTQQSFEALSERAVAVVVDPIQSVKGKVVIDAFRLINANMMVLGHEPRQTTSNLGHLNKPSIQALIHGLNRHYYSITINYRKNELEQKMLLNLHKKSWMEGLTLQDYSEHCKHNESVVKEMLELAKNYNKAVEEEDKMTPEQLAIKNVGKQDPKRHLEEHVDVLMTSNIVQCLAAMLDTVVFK
Summary of the method: as §1

UniProt O00507 = biological target: UniProt O00507
UniProt O00507, sequence (O00507 whole entry): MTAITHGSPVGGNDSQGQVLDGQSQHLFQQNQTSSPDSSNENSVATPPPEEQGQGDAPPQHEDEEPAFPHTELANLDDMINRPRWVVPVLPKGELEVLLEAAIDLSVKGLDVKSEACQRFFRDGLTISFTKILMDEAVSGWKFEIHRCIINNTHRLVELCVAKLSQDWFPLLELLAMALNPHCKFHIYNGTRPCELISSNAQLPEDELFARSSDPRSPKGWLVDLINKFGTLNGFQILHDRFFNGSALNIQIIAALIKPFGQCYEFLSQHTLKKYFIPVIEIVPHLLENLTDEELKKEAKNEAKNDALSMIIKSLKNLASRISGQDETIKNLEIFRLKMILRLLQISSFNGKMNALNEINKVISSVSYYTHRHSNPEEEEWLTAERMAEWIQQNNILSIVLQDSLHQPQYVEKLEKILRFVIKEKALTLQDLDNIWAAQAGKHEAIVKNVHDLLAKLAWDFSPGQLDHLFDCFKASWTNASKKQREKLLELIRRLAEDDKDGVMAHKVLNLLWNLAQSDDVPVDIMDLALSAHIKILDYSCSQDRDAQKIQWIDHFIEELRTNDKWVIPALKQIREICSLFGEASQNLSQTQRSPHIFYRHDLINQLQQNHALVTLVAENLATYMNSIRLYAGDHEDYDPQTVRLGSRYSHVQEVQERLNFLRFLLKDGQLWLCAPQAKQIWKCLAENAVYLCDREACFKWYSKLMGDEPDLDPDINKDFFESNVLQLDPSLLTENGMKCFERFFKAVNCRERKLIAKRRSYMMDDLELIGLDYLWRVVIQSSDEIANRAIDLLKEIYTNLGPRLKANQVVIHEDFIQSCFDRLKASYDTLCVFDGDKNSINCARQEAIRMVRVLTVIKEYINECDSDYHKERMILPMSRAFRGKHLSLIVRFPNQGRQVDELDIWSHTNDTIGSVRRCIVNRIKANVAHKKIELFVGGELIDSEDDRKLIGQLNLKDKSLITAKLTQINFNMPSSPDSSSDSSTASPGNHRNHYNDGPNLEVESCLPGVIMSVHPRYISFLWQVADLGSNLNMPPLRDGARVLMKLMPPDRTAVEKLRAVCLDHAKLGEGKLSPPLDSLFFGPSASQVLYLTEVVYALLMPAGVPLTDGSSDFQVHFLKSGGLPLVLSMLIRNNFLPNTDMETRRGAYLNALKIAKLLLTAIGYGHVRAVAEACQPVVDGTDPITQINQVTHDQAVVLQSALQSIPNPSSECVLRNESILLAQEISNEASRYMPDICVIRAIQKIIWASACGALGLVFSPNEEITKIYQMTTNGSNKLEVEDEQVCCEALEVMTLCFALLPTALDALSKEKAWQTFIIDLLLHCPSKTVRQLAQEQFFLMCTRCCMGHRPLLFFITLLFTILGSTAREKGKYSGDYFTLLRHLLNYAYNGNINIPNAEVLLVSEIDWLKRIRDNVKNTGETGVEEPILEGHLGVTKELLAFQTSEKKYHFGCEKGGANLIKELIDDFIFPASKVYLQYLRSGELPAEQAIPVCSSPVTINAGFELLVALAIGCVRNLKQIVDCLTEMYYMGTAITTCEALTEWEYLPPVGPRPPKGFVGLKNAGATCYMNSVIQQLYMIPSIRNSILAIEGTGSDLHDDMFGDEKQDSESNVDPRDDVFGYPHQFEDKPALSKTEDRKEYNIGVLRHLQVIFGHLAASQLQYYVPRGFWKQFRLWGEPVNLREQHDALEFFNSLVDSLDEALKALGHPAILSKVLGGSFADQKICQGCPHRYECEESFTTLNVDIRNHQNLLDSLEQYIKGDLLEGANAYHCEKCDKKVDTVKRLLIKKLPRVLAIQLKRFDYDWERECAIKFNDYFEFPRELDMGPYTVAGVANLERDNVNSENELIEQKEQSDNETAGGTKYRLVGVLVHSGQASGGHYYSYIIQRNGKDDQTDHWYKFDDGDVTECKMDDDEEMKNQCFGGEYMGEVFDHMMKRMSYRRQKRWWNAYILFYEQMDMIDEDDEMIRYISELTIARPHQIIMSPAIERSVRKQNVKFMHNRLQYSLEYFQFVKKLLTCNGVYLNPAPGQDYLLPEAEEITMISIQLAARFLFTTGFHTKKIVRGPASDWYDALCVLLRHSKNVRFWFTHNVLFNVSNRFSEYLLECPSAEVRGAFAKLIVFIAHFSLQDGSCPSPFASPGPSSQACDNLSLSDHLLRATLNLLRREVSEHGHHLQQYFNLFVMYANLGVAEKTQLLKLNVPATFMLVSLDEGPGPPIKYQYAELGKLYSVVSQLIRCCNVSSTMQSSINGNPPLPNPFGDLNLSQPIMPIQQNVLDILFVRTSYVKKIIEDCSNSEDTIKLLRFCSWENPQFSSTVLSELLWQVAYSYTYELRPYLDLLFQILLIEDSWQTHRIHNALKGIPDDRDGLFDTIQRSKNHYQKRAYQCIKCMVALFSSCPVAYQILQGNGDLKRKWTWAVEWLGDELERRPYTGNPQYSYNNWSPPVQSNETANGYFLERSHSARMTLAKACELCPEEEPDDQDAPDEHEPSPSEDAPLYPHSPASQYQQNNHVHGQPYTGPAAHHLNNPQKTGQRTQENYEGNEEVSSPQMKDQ
Summary of the method: as §1

UniProt P51784 = biological target: UniProt P51784
UniProt P51784, sequence (P51784 whole entry): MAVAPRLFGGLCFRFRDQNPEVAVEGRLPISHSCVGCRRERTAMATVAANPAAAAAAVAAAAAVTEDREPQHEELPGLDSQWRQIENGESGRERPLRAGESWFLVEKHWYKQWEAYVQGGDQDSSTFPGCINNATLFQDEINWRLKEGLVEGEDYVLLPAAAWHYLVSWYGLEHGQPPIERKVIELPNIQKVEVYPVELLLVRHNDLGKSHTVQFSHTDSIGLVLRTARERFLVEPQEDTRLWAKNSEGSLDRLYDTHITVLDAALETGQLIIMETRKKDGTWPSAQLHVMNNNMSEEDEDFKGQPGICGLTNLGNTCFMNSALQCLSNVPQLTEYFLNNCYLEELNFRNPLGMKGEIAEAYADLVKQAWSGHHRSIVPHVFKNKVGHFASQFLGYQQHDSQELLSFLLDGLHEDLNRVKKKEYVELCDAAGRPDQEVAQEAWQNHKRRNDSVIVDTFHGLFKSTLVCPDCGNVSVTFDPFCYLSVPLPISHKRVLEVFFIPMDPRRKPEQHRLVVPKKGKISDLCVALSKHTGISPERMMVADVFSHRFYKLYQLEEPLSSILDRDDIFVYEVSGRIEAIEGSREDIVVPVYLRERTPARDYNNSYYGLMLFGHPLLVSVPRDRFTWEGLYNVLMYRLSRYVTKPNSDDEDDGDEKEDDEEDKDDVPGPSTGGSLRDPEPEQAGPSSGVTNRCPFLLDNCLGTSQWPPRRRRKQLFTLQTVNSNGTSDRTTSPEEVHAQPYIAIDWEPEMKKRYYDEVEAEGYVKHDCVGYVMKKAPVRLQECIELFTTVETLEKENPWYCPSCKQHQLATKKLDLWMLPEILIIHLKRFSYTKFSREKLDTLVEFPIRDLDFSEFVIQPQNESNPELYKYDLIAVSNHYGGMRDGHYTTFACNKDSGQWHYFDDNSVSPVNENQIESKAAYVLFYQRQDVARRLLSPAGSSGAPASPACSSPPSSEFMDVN
Summary of the method: as §1

UniProt Q5T2D3 = biological target: T1, UniProt Q5T2D3
T1 sequence (whole entry): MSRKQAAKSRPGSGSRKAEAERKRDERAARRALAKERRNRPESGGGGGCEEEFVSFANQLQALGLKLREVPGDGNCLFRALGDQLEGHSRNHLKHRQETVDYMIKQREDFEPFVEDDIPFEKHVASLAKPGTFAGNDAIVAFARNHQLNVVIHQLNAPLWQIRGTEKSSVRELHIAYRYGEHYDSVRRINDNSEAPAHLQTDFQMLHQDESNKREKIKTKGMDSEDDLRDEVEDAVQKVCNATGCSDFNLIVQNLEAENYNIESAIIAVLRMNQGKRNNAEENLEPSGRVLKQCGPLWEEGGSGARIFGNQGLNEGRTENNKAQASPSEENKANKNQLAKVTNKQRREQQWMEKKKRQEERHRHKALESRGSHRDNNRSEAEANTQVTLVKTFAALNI
Summary of the method: as §1

UniProt Q8TE49 = biological target: T2, UniProt Q8TE49
T2 sequence (whole entry): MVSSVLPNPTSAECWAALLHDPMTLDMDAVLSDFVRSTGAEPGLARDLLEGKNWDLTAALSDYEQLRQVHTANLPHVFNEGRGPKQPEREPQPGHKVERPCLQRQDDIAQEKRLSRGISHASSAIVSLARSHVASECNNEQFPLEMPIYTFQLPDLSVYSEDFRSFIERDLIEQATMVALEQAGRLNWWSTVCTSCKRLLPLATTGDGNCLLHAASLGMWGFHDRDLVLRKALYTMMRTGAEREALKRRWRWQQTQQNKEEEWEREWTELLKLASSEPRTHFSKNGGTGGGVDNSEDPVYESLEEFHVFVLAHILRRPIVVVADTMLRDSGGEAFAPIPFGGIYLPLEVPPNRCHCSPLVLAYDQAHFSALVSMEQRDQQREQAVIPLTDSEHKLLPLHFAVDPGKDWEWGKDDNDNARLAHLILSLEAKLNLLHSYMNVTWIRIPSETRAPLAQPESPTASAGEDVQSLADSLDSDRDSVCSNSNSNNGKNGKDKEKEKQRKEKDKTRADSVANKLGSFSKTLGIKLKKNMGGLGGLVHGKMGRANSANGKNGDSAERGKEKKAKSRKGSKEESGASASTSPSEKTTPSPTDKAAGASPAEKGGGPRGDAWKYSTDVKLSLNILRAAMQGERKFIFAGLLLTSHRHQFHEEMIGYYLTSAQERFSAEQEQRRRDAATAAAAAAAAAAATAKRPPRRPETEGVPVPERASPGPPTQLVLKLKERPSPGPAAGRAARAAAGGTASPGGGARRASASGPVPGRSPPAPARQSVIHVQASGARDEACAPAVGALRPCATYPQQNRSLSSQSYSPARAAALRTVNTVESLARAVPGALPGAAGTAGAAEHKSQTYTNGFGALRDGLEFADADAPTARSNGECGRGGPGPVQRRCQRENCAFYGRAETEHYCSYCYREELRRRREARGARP
Summary of the method: as §1

UniProt Q9P2H5 = biological target: T3, UniProt Q9P2H5
T3 sequence (whole entry): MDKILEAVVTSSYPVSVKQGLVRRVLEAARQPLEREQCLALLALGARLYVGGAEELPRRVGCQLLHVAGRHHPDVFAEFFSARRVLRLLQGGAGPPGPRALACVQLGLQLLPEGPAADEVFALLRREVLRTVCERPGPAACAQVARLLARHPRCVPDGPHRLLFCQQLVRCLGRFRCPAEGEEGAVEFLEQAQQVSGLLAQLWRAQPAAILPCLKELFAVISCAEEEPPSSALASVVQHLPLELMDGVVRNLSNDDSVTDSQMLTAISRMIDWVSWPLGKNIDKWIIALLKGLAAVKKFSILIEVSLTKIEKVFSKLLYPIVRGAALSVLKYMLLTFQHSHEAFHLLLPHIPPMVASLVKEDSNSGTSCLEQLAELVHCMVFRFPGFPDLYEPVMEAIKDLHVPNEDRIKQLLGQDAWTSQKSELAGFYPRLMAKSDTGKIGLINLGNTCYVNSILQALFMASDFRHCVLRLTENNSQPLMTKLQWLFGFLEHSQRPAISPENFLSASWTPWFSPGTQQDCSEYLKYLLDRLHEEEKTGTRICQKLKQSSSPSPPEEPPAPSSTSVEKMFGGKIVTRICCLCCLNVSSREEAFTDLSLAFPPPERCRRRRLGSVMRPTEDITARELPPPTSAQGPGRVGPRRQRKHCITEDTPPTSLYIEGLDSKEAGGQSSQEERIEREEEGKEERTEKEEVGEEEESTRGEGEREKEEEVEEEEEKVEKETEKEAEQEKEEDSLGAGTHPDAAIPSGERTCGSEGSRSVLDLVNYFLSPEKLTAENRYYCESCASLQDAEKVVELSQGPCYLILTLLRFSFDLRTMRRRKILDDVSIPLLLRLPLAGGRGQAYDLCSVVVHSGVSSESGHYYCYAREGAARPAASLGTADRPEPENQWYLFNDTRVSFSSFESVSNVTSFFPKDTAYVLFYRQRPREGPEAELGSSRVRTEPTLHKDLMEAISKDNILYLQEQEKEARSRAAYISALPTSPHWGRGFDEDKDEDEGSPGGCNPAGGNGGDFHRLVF
Summary of the method: as §1

UniProt Q9UGI0 = biological target: T4, UniProt Q9UGI0
T4 sequence (whole entry): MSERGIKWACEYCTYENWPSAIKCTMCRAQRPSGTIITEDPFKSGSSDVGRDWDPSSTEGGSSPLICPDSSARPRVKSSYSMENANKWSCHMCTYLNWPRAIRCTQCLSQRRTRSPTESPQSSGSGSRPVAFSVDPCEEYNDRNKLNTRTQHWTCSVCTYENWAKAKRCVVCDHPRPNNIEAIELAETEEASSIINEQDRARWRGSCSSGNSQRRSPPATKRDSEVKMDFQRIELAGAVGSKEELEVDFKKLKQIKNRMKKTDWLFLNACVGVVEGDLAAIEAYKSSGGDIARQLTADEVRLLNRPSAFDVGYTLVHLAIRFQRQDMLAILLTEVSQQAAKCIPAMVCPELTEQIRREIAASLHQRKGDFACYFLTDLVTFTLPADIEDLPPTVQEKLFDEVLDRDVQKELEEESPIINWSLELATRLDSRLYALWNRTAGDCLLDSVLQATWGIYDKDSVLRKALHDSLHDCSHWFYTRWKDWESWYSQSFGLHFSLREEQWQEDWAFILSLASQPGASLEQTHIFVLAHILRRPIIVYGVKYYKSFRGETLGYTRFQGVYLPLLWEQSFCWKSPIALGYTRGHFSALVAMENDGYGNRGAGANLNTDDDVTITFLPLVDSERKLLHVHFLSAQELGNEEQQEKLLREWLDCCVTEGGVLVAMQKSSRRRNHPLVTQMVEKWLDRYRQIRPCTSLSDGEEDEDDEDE
Summary of the method: as §1

YOD1 = biological target: T5, YOD1 (UniProt Q5VVQ6)
T5 sequence (whole entry): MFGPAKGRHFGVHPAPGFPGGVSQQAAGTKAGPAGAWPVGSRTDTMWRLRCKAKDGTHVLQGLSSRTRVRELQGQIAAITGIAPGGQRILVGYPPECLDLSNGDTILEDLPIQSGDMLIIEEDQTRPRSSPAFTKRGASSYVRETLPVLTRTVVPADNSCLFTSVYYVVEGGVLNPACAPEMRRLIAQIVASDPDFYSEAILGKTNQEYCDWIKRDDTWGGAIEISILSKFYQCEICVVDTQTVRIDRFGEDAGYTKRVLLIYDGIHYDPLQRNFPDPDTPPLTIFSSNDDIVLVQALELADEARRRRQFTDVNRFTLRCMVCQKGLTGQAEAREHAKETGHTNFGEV
Summary of the method: as §1

Measured: log2 ratio of Biotin-Ahx-Ub-VS probe labelling

Cc1ccccc1CN(C)C(=O)CCl
active: UniProt O00507 -1.06 | UniProt Q8TE49 -1.06 | UniProt Q9UGI0 -1.3
inactive: USP9X -0.836 | UniProt O00487 -0.14 | UniProt P51784 -0.62 | UniProt Q5T2D3 -0.704 | UniProt Q9P2H5 -0.712 | YOD1 -0.638
